This is an account of results in PubChem BioAssay (NCI).

Molecules are shown by their SMILES. The panel holds about 83,000 compounds, 20% with a hit somewhere; the sample as a whole holds those more often.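 Step 1: grow cells in 96-well plates. Step 2: add test compound at a single concentration. Step 3: incubate 48 h. Step 4: record percent growth.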 Unmarked numbers belong to inactive results. The source made the active and inactive calls. How the source made its calls: active means growth percent below 10; inactive means the rest.

In this test the test system is HL-60(TB) leukemia. Kind of test: NCI-60 one-dose screen, 48 h (100 = growth as untreated, 0 = no growth, -100 = all killed). The note with it: 10 µM unless noted.
As for `C=CCNc1nc(NN2C(=O)c3cccc4cccc(c34)C2=O)nc(-n2cnc3ccccc32)n1`, the growth was 93.9%.

As for `CCCOc1ccc(/C=N/Nc2cc(C)nc3ccc(Cl)cc23)cc1`, the growth is -48% (active).

On to `COc1ccc2[nH]cc(C3(c4c[nH]c5ccc(OC)cc45)C(=O)Nc4ccc(Cl)cc43)c2c1`, for which the growth is 10.9%.

As to `COc1cc2c(cc1OCCCN1CCN(c3ncnc4ccccc34)CC1)N=CC1CCCN1C2=O` (stereo not given), the growth was -53.2% (active).

As for `COc1ccc2c(c1)C(C)Cc1c(Cl)ncnc1N2C` (stereo not given), the growth is -0.632% (active).

For `CN(C)Cc1cc(C(C)(C)CC(C)(C)C)ccc1O`, the growth was 94.4%.

`COc1ccc(S(=O)(=O)Nc2cc(Sc3cccc4cccnc34)c(O)c3ccccc23)cc1`: the growth was -18.8% (active).

In the case of `c1ccc2cc(Cn3c(-c4ccc5ccccc5c4)[n+](Cc4ccc5ccccc5c4)c4ccccc43)ccc2c1`, the growth was -45.9% (active).

In the case of `COc1ccc2c(c1)c(-c1noc(-c3cn(C)c4ncc(F)cc34)n1)cn2C`, the growth is 84.6%.

In the case of `COc1ccccc1/C=C1\COc2ccc(O)c(O)c2C1=O`, the growth was -21.9% (active).

Take `CCOC(=O)C(C(=O)OCC)C(c1ccccc1)N1CCN(c2ccccc2)CC1` (stereo not given): the growth is 97.7%.

For the compound `COc1ccc(/C(=N\O)c2cc(OC)c(OC)c(OC)c2)c(OC)c1N`, the growth was -23.8% (active).

Regarding `O=C1Nc2ccccc2C1=NC1CCCCC1`, the growth is 110%.

For the compound `C[C@@H]1O[C@@H](O[C@H]2[C@@H](OC(=O)[C@]34CCC(C)(C)C[C@H]3C3=CC[C@@H]5[C@@]6(C)C[C@H](O)[C@H](O[C@@H]7O[C@H](CO)[C@@H](O)[C@H](O)[C@H]7O)[C@@](C)(CO)[C@@H]6CC[C@@]5(C)[C@]3(C)C[C@H]4O)OC[C@@H](O)[C@@H]2O)[C@H](O)[C@H](O[C@@H]2OC[C@@H](O)[C@H](O[C@@H]3OC[C@](O)(CO)[C@H]3O[C@@H]3OC[C@@H](O)[C@H](O)[C@H]3O)[C@H]2O)[C@H]1O[C@@H]1OC[C@](O)(CO)[C@H]1O`, the growth was 21.4%.

As for `O=C(NOCCO)c1cc(CN2OCCCC2=O)c(F)c(F)c1Nc1ccc(I)cc1F`, the growth was 18.2%.

Turning to `O=c1nc(-c2ccccc2)c2cc(-c3ccc(N4CCOCC4)cc3)ccc2[nH]1`, the growth was 63.5%.

As to `COc1ccc(-c2csc(NC(=O)CO[N+](=O)[O-])n2)cc1`, the growth was 107%.

Turning to `Cc1ccccc1-c1cc(Cc2ccc(F)cc2)c(=O)[nH]n1`, the growth was 54.2%.

For the compound `CC(C)(C)OC(=O)N1C/C(=C\c2ccccc2)C(=O)/C(=C/c2ccccc2)C1`, the growth is 99.6%.

Consider `COc1ccc2c(c1)[nH]c(=O)c1c3cc(C)c(C)cc3cn21`, for which the growth is -14.8% (active).

Turning to `CCOC(=O)CN1CCC(C(=O)OCC)CC1`, the growth is 116%.

Take `COc1ccc(S(=O)(=O)N(C)c2oc(-c3ccc(Cl)cc3)nc2C#N)cc1`: the growth was 63.9%.

For `COc1cccc(C2CC(=O)Nc3c2c(C)nn3-c2nc3ccccc3[nH]2)c1OC` (stereo not given), the growth was 18.9%.

Take `CC(=O)OCCO`: the growth was 105%.

Take `COc1ccc(NC(=O)c2ccc(Nc3ncnc4[nH]c(C)c(C)c34)cc2)cc1`: the growth is 89.1%.

With `Oc1c(CN2CCC(N3CCCCC3)CC2)cc(Cc2cc(CN3CCC(N4CCCCC4)CC3)c(O)c3ncccc23)c2cccnc12`, the growth is -6.31% (active).

Consider `COc1cc(/C=C2\CN(C(=O)OC(C)(C)C)C/C(=C\c3ccc(O)c(OC)c3)C2=O)ccc1O`, for which the growth is 97.1%.

As for `CCCn1c2cc(OCc3cn(-c4ccc(Cl)cc4)nn3)ccc2c2ccnc(C)c21`, the growth is -51.4% (active).

Regarding `C=C1C(=O)O[C@H]2[C@H]1CC/C(COC(=O)NCCCCNC(=O)OC/C1=C/CC[C@@]3(C)O[C@H]3[C@H]3OC(=O)C(=C)[C@@H]3CC1)=C\CC[C@@]1(C)O[C@@H]21`, the growth was -50.7% (active).

Take `Cc1ccc(-c2n[nH]c(=O)c3noc(-c4ccc(C)cc4)c23)cc1`: the growth is 6.11% (active).

Consider `CCOC(=O)C1OC1(c1ccccc1)c1ccccc1` (stereo not given), for which the growth is 89.4%.

Turning to `OCCNc1nc(Nc2ccc(Cl)c(Cl)c2)nc2ccccc12`, the growth was 44.4%.

As to `O=C(CCl)Nc1ccc2c(c1)C(=O)c1ccc(NC(=O)CCl)cc1C2=O`, the growth was -59.7% (active).

For `COc1ccc(NC(=O)c2sc3nc4c(cc3c2N)C(O)CCC4)cc1` (stereo not given), the growth was 93.2%.

Take `O=C(COc1cccc(/C=C2\Oc3ccc4ccccc4c3C2=O)c1)c1ccc(Cl)cc1`: the growth was 107%.
